TRPML1 agonist – activates the human TRPML1 channel | TRPML1-expressing cells, Ca2+ dye fluorescence, FDSS | 410,000 tested, 0.12% active | Q9GZU1 | activation, % (test concentration not listed); in the data active = activation above about 50%; inconclusive = mostly about 30% to 49%
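Cells: TRPML1-DL, 1X Tet inducer, ~16 h at 37 degrees C/5% CO2. Dye: ABD Ca8 no-wash + quencher, 45-90 min RT. Read: 10 s baseline, compound add, 110 s agonist phase; 54-4 EC80 (4uM final), 110 s antagonist phase.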
GLP-1R inv ag – GLP-1 receptor (human) inverse agonism | P43220 | HEK293 GLP-1R CRE-luciferase, luminescence, 24 h; GLP-1R form is constitutively active | Potency, µM (doses to about 38.3 µM), usual class: inhibitors | 410,000 tested, 1.6% active; note: nearly all actives have a fitted effect of over 55% in size
Target sequence (P43220 whole entry, looked up): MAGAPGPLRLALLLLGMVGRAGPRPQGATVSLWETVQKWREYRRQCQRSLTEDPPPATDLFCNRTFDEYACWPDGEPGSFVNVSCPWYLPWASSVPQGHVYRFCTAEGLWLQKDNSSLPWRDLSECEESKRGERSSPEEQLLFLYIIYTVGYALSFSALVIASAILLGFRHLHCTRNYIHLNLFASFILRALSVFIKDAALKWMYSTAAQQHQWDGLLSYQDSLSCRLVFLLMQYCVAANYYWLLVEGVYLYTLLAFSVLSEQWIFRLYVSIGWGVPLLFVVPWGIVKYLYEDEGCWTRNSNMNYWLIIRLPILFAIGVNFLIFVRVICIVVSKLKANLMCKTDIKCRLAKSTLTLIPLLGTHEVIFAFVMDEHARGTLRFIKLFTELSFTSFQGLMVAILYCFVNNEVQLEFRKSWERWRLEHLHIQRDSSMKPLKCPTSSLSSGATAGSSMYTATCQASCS
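Luminescence readout: a drop in cAMP-driven luciferase signal flags inverse agonism at a constitutively active GLP-1R stably expressed in HEK293. Compound exposure lasted 24 hr at 37 deg C, 5% CO2.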
TRPML1 blocker – human mucolipin-1 channel inhibition. 390,000 tested, 0.02% active. activity change, negative = inhibition, % (no concentration beside the values). Q9GZU1. AID 624415. TRPML1-inducible cells, Ca2+ dye fluorescence, FDSS; stronger effect = lower value; inhibition of EC80 agonist-evoked calcium signal; in the data active = activity change below about -50%; inconclusive = between about -30% and that limit;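 note: stimulus is agonist 54-4 at its EC80 concentration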
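Tet-induced TRPML1-DL cells loaded with Ca8 no-wash calcium dye were read kinetically on FDSS. Compound addition was followed by EC80 agonist 54-4 (4 uM final); inhibition was read over 110 s.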
GLP1R ag – activates the human GLP-1 receptor. P43220. Potency, µM (top dose mostly 45.6 µM), usual class: activators. HEK293 GLP-1R CRE-luciferase, luminescence, 4-6 h; cells express a hypersensitive GLP-1R form. 380,000 tested, 0.007% active
HEK293 tox – cytotoxicity counter-screen for GLP-1 receptor inverse agonists | 410,000 tested, 0.13% active | Potency, µM (titrated, usually from 38.3 µM), most hits filed as inhibitors | HEK293 cAMP-luciferase reporter cells, luminescence, 24 h;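 note: loss of luciferase light is scored as toxicity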
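Quantitative HTS format, 1536 wells, 200 cells/uL seeded. Compounds: 23 nL, 24 h, 37 °C. Detection: luciferase reagent, luminescence at 12 min RT; decreased signal taken as cytotoxic.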
Large screens that a line does not name were inactive. In the library only some 1.8% were active in any assay of this set; here they are far more common. Unless noted, calls come from the whole dose curve; as a rule, active = well fitted curve in the direction sought with a large enough effect; inconclusive = small, poorly fitted or top-dose-only effect, or another doubt; inactive = no such curve, though single readings can be large; an effect the other way counts as inactive or inconclusive.

CC1(C)Cc2c(cnn2-c2ccccc2)-c2c1c1ccccc1n2CC(O)CBr (configuration not stated)	GLP-1R inv ag 7.1µM
Cc1ccc(NC(=O)C2CCCN2S(=O)(=O)c2cccc3cccnc23)cc1C (configuration not stated)	none (no result: GLP1R ag)
O=C(CSc1nc2cc(C(=O)NC3CCCC3)ccc2c(=O)n1CC1CCCO1)c1cccc(Cl)c1 (configuration not stated)	none (no result: GLP1R ag)
OC(C1=C/C(=C\c2ccncc2)c2ccccc21)c1ccncc1 (configuration not stated)	none (no result: GLP-1R inv ag, TRPML1 blocker, GLP1R ag, HEK293 tox)
Cc1c(NC(=O)C(C)(C)Oc2ccc(Cl)cc2)cccc1-c1nc2ccccc2o1	GLP-1R inv ag 11.2µM (no result: GLP1R ag)
O=C(NCC1(c2ccccc2)CCCC1)c1ccccc1Br	GLP-1R inv ag 10µM
CN1CCN(c2ccc3sc(-n4ccc5ccccc54)nc3c2)CC1	GLP-1R inv ag 6.3µM
Cc1cc(C)nc(OC(C(=O)O)C(OCCc2ccccc2)(c2ccc(F)cc2)c2ccc(F)cc2)n1 (configuration not stated)	GLP-1R inv ag 10µM
CCC(Sc1nc2nccnc2c(=O)n1Cc1ccc(OC)cc1)C(=O)NC1CCCCC1 (configuration not stated)	none (no result: GLP1R ag)
O=C(C[n+]1csc2ccccc21)c1ccc(O)c(O)c1	none (no result: GLP-1R inv ag, TRPML1 blocker, GLP1R ag, HEK293 tox)
COc1cc(/C=C/c2cc[n+](C)c3ccccc23)cc(OC)c1OC	none (no result: GLP-1R inv ag, TRPML1 blocker, GLP1R ag, HEK293 tox)
Cc1noc(C)c1COc1cccc(C(=O)OCCOc2ccc(F)cc2)c1	GLP-1R inv ag 10µM
CN(C)CCNc1nccc(N2CCN(C)CC2)n1	none (no result: GLP-1R inv ag, TRPML1 blocker, GLP1R ag, HEK293 tox)
CCCCCOc1ccc(Br)cc1CSC(=N)N	GLP-1R inv ag inconclusive, HEK293 tox 10µM
COc1ccc(-c2cc(NC=O)c3ncc(-c4ccc(OC)c(OC)c4)n3c2)c(OC)c1	GLP1R ag 2.51µM, HEK293 tox inconclusive (no result: TRPML1 blocker)
CCCOC(c1ccccc1)(c1ccc(C(F)(F)F)cc1)C(Oc1nc(C)cc(C)n1)C(=O)O (configuration not stated)	GLP-1R inv ag inconclusive (no result: TRPML1 agonist, TRPML1 blocker)
CN(C)c1ccc(CNC(=O)CCNS(=O)(=O)c2cc(Br)cnc2N)cc1	GLP-1R inv ag 4.47µM
COc1ccc(CCN(C)CC(O)COC(c2ccc(F)cc2)c2ccc(F)cc2)cc1OC (configuration not stated)	GLP-1R inv ag 5µM, HEK293 tox inconclusive
CCCOc1cccc(C(=O)Nc2ccc(-c3cc4ccccc4oc3=O)c(C)c2)c1	GLP-1R inv ag 4µM (no result: GLP1R ag)
CN(C)CCC=C1c2ccccc2C=Cc2ccccc21	GLP-1R inv ag inconclusive, HEK293 tox inconclusive
FC(F)Oc1ccc(NC(=S)NC23CC4CC(CC(C4)C2)C3)cc1	GLP-1R inv ag 4.47µM, HEK293 tox inconclusive
CCN(CC(=O)Nc1ccccc1C(F)(F)F)C(=O)CCOc1ccccc1C	GLP-1R inv ag inconclusive
Oc1cccc(/C=N/Nc2cc(N3CCOCC3)nc(N3CCOCC3)n2)c1	GLP-1R inv ag 3.5µM
O=C(Nc1ccc(F)cc1)c1sccc1SCc1cccc(C(F)(F)F)c1	none
Cc1nc2ccccc2n1Cc1ccccc1	none (no result: TRPML1 agonist, TRPML1 blocker)
CC(=O)c1ccc[n+](CC(=O)c2ccc(F)cc2)c1	none (no result: GLP-1R inv ag, TRPML1 blocker, GLP1R ag, HEK293 tox)
CC(C)(CN1CCNCC1)NS(=O)(=O)c1ccc(Cl)cc1	GLP-1R inv ag 2µM, HEK293 tox inconclusive
CC(C)(C)c1ccc(-c2nnc(SCCC#N)n2C2CCCC2)cc1	GLP-1R inv ag 10µM
CCOc1ccc(-c2n[nH]c(C)c2Oc2ccccc2OC)c(O)c1	GLP-1R inv ag inconclusive
COc1ccc2nc(C)cc(Nc3ccccc3O)c2c1	GLP-1R inv ag inconclusive, HEK293 tox inconclusive
CS(=O)(=O)N1CCN(/[N+]([O-])=N/Oc2ccc([N+](=O)[O-])cc2[N+](=O)[O-])CC1 (tested in a mixture with another compound)	none (no result: GLP-1R inv ag, GLP1R ag, HEK293 tox)
O=C1/C(=C/c2cccs2)N=C(c2cccs2)N1Nc1ccccc1	GLP-1R inv ag 10µM
CCN(CC)CCNC(=O)c1ccc(NC(=O)c2cn(-c3ccccc3)nc2-c2cccs2)cc1	GLP-1R inv ag inconclusive
Cc1ccc(C(=O)c2sc(Nc3ccccc3F)c(S(=O)(=O)c3ccccc3)c2N)c(C)c1	GLP-1R inv ag inconclusive
CCCSc1nsc(NC(=O)C(c2ccccc2)c2ccccc2)n1	GLP-1R inv ag 3.2µM, HEK293 tox inconclusive
CC(C)C(=O)Nc1nnc(S(=O)(=O)N2CCCCCC2)s1	none
CCC(C)NC(=O)c1ccc(CSCc2ccccc2Cl)o1 (configuration not stated)	GLP-1R inv ag inconclusive
O=C(c1ccc2nc(-c3ccccc3)c(-c3ccccc3)nc2c1)N1CCCCC1	GLP-1R inv ag 2.5µM
CCCC(=O)NC(c1ccco1)c1cc(Cl)c2cccnc2c1O (configuration not stated)	GLP-1R inv ag inconclusive
Cc1cc(OCC(=O)Nc2ccccc2N2CCCC2)ccc1C(C)C	GLP-1R inv ag 11.2µM
Fc1ccc(/C=N/NC(=S)NCCc2ccccc2)cc1F	GLP-1R inv ag inconclusive, HEK293 tox 13µM
O=S(=O)(c1ccc(Cl)c(NC(=S)N/N=C/c2c(F)cccc2F)c1)N1CCOCC1	GLP-1R inv ag 2.51µM, HEK293 tox inconclusive
CCCCN(C)S(=O)(=O)c1cc(-c2nnc3c4ccccc4c(C)nn23)ccc1C	none (no result: GLP1R ag)
Cn1ncc2c(O/N=C(\N)c3ccc(C(C)(C)C)cc3)ncnc21	GLP-1R inv ag inconclusive, HEK293 tox 10µM
Fc1ccc(NC(=S)N/N=C/c2ccc(F)c(F)c2)cc1	GLP-1R inv ag inconclusive
CCn1c(=O)c(C(=O)NCCN2CCCCC2)c(O)c2ccccc21	GLP-1R inv ag 2.8µM, HEK293 tox inconclusive
C=CCN1C(=O)NC(c2ccc(OC)cc2)(C(F)(F)F)S/C1=C(\C#N)c1nnc(N2CCOCC2)n1-c1ccccc1 (configuration not stated)	GLP-1R inv ag inconclusive, HEK293 tox 10µM
CC1(C)C2CC=C(/C=N/NC(=S)Nc3cccnc3)C1C2 (configuration not stated)	none
C/C(=N\NC(=O)c1ccccc1OCc1ccc(F)cc1)c1ccccn1	GLP-1R inv ag 5µM, HEK293 tox inconclusive
CCOC(=O)c1cc2c(=O)n3ccccc3nc2n(Cc2ccco2)c1=NC(=O)c1c(F)cccc1Cl	none (no result: GLP1R ag)
COC(=O)c1scc(-c2ccc(C)cc2)c1S(=O)(=O)Nc1cc(C)c(Cl)cc1OC	GLP-1R inv ag 10µM (no result: GLP1R ag)
CCOc1cc(/C=C2\C(=O)N(Cc3ccc(C)cc3)C(C)=C2C(=O)OC)ccc1O	GLP-1R inv ag inconclusive
CCOc1cc(S(=O)(=O)n2cc(-c3ccc(F)cc3)c(N)n2)cc(OCC)c1OCC	GLP-1R inv ag 2.24µM, HEK293 tox inconclusive
CCOC(=O)N1CCN(C(=O)c2ccc3c(=O)n4c(nc3c2)CCCCC4)CC1	none
CCC1=C[C@@H]2CN(C1)Cc1c([nH]c3ccccc13)[C@@](C(=O)OC)(c1cc3c(cc1OC)N(C)[C@@H]1[C@@](O)(C(=O)OC)[C@H](OC(C)=O)[C@]4(CC)C=CCN5CC[C@]31[C@@H]54)C2	none (no result: TRPML1 agonist, GLP-1R inv ag, TRPML1 blocker, HEK293 tox)

Screens from PubChem BioAssay.
